From PubChem BioAssay AID624126 (The Scripps Research Institute Molecular Screening Center, 2012) come the findings set out here.

The whole screen tested about 360,000 compounds, of which about 1,400 (0.39%) were called active.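 The calls were made as follows: active = activation above its plate's cutoff, the mean activation of sample wells plus 3 SD; inactive = the rest.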 For the sample, actives were picked, then their nearest neighbours and some compounds at random.

Sequence of Muscarinic acetylcholine receptor M4 (Homo sapiens) (P08173 whole entry, looked up): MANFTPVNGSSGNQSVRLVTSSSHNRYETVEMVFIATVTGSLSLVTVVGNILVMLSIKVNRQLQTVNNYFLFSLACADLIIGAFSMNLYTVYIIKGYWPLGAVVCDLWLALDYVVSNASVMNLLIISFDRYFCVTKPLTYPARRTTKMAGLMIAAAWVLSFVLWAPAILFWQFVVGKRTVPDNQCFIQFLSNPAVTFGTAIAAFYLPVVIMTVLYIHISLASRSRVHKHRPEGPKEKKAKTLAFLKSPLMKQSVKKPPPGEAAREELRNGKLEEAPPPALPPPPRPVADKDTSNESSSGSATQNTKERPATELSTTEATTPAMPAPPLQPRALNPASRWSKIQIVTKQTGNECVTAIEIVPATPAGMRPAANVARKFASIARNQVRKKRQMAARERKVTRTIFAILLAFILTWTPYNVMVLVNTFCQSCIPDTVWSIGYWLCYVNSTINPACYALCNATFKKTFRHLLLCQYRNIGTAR

The assay addresses Muscarinic acetylcholine receptor M4 (Homo sapiens) (UniProt P08173). The assay is described as follows: CHRM4 PAMs potentiating acetylcholine calcium signal – CHO-K1 cells, Fluo-8 calcium fluorescence, primary screen (AID 624126). Particulars: CHO-K1 hM4/Gqi5, Fluo-8 calcium fluorescence, ACh EC20; at 3 µM; active compounds read high; 0% = ACh EC20, 100% = maximal ACh.
In the case of `COc1ccc(-c2c(NC(=O)c3ccco3)oc3ccc(Cl)cc3c2=O)cc1`, the activation is 11.2% (inactive).

`CC1=NN(C(=O)CCc2ccccc2O)C(O)(C(F)(F)F)C1` (stereo not given): the activation is 5.29% (inactive).

In the case of `Cc1cc(C)c(S(=O)(=O)c2ccccc2)c(OC(=O)c2c(F)cccc2Cl)n1`, the activation was 1.34% (inactive).

On to `CC1=NN(C(=O)CCCc2ccccc2)C(O)(C(F)(F)F)C1` (stereo not given), for which the activation was 9.78% (inactive).

Consider `O=C(c1ccc(C(F)(F)F)cc1)C1CCCN(C(=O)c2csnn2)C1` (stereo not given), for which the activation is 5.9% (inactive).

Consider `CC(C#N)(NC(=O)CN1CCN(S(=O)(=O)c2cc(C(F)(F)F)ccc2Cl)CC1)C1CC1` (stereo not given), for which the activation is 0.11% (inactive).

Take `O=C(CN1CCSCC1)N/N=C/c1ccc(F)cc1F`: the activation was 4.64% (inactive).

Take `Cc1nc2sc(C(=O)c3ccccc3)c(N)c2c2c1CCCC2`: the activation is 63% (active).

For the compound `O=C(c1ccc(S(=O)(=O)NCc2ccco2)cc1)N1CCN(c2ccccc2)CC1`, the activation is 18.3% (inactive).

In the case of `CCN(C(=O)COC(=O)c1ccc(COc2ccc3c(C)cc(=O)oc3c2)cc1)C1CCS(=O)(=O)C1` (stereo not given), the activation is -5.76% (inactive).

With `CCCOc1ccc(C2=CSC3=NCCN23)cc1Cl`, the activation was 15.8% (active).

Consider `CC(=O)n1cc([C@@H]2C=C(C(=O)N3CCN(Cc4ccc5c(c4)OCO5)CC3)O[C@H](OCc3ccc(CO)cc3)C2)c2ccccc21`, for which the activation was -4.81% (inactive).

Regarding `CCOc1ccc(-n2c(SCC(=O)Nc3cc(C(=O)O)ccc3Cl)nc3ccccc3c2=O)cc1`, the activation is 17.1% (active).

Turning to `CN(CC(=O)NCCc1ccc(S(N)(=O)=O)cc1)CC(=O)Nc1ccc(F)c(F)c1F`, the activation is 0.07% (inactive).

Take `COc1ccc(CC(=O)N2N=C(C)CC2(O)C(F)(F)F)cc1` (stereo not given): the activation is 24% (active).

For the compound `CCCCc1ccc(NC(=S)N2CCCC(CO)C2)cc1` (stereo not given), the activation is 0.72% (inactive).

Consider `CSc1ncccc1C(=O)Nc1cccc(S(=O)(=O)N2CCOCC2)c1`, for which the activation is 7.64% (inactive).

Take `COc1ccc(-n2c(C)cc(C(=O)CN3C(=O)NC4(CCc5ccccc54)C3=O)c2C)cc1` (stereo not given): the activation is -7.44% (inactive).

As for `CCc1nnc(NS(=O)(=O)c2ccc(NC(=S)NC(=O)/C=C/c3cccs3)cc2)s1`, the activation was -0.35% (inactive).

`O=C(NC1CCCC1)C(c1ccc(N2CCOCC2)cc1)N(C(=O)c1ccco1)c1ccccc1F` (stereo not given): the activation was -4.93% (inactive).

Turning to `Cc1sc2ncnc(N3CCC(C(=O)Nc4ccc(F)cc4Cl)CC3)c2c1C`, the activation is 45% (active).

On to `Cn1c(CCN2CCN(c3ccccn3)CC2)nc2cc(NS(=O)(=O)c3ccc(F)cc3)ccc21`, for which the activation is -13.9% (inactive).

Regarding `O=C(CCNC(=O)c1ccccc1Cl)NN=Cc1ccco1`, the activation was 3.05% (inactive).

For the compound `CCOC(=O)[C@]12CCCC=C1N(Cc1ccc3c(c1)OCO3)C(=O)[C@H](CC(=O)N1CCN(C(=O)c3ccco3)CC1)C2`, the activation is 13.2% (inactive).

In the case of `CCN(CC)S(=O)(=O)c1ccc2c3c(cccc13)C(=O)S2`, the activation was -6.1% (inactive).
